Results reported in PubChem BioAssay (NCATS).
Values without a mark were called inactive. Calls of active or inactive are those of the source. Calls come from the whole dose curve; as a rule, active = well fitted curve in the direction sought with a large enough effect; inconclusive = small, poorly fitted or top-dose-only effect, or another doubt; inactive = no such curve, though single readings can be large or run the other way. Square brackets hold non-standard residues; d marks the D form. Peptide text beside a SMILES is read from it. ξ: configuration not given here. ξL = CC(C)CC(N)C(=O)O

Test: Inflammasome Signaling qHTS Counterscreen: IL-1-beta AlphaLISA counterscreen against the NCATS CANVASS Library (AID 1347381);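 note: cell-free check with purified IL-1β in medium and no THP-1 cells; 0% is about no effect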
Settings: Purified IL-1beta AlphaLISA signal interference counterscreen; series mostly up to 57.5 µM
Source text: Natural products and their derivatives continue to be wellsprings of nascent therapeutic potential. However, many laboratories have limited resources for biological evaluation, leaving their previously isolated or synthesized compounds largely or completely untested. To address this issue, the Canvass library of natural products was assembled (https://tripod.nih.gov/canvass), in collaboration with academic and industry researchers, for quantitative high-throughput screening (qHTS) across a diverse set of cell-based and biochemical assays. The pure (>85% purity by liquid chromatography/mass spectrometry [LC/MS]) Canvass library of 346 natural products were submitted by 45 academic laboratories and companies around the world. We collected pure natural products to circumvent deconvolution and structure elucidation due to time and resource limitations. The library was formatted into 1536-well plates and evaluated in 50 qHTS (in an 11-pnt concentration series) bioassays with broad scope of disease-relevant mechanisms. The resulting data set from 50 different assays was then systematically analyzed to identify overall trends and specific natural products with interesting biological activities. Reported herein are the results of each individual qHTS and their corresponding assay protocol. A qHTS assay, based on AlphaLISA technology, was developed to screen the NCATS CANVASS library to look for novel inflammasome inhibitors. The assay detects IL-1B using AlphaLISA anti-IL-1B acceptor and donor beads. Human THP-1 cells were incubated with Canvass compound for 1 hr, followed by stimulation with lipopolysaccharide and ATP to induce inflammasome activation. […] National Center for Advancing Translational Sciences (NCATS), Rockville, MD National Institute of Health (NIH), Bethesda, Maryland
IL-1-beta-counterscreen qHTS protocol: 1. Four microliter of cell culture media (low control, columns 3-4) with 4 pg purified IL-1-beta (high control; columns 1-2 and 5-48) were dispensed into a 1536-well, solid white, tissue culture-treated assay plates using the BioRapTR dispenser. 2. 23 nL of compounds (in DMSO solution) or vehicle control (DMSO) were pin transferred into the assay plates using the Kalypsis pin-tool equipped with a 1536 well pin heads. 3. 1.5 uL AlphaLISA reagent 1 (6 ug/mL anti-IL-1-beta AlphaLISA acceptor beads + 0.6 nM anti-IL-1-beta biotinylated antibody final concentrations) was added using the BioRapTR dispenser. 4. The assay plates were incubated at room temperature for 1 hour. 5. 1.5 uL of AlphaLISA reagent 2 (24 ug/ml AlphaLISA SA-Donor beads, final concentration) was then added to the assay plates followed by a 30 min in the dark incubation at room temperature. 6. The AlphaLISA signal was read by the EnVision plate reader (PerkinElmer) using a 680 nm excitation and 615 nm emission filters.

Structure (SMILES) | outcome | activity change, negative = inhibition
C/C=C1/CN2C3CC1C1C=CC(=O)N4c5ccccc5[C@@]3(C[C@@H]2C2=C[C@H]3C5CC6N(CC[C@@]67c6ccccc6N(C2=O)[C@@H]37)C/C5=C/C)[C@H]14 (stereo not given in full) | inactive | 
C=C(Cl)[C@](Cl)(CBr)CC[C@@H](Br)C(C)(C)Cl | inactive | 
C=C[C@]1(C)CC[C@@H]([C@H](C)C(=O)/C=C/C(C)(C)O)O1 | inactive | 
CCC(=O)N[C@@H](C[C@H](C)C(Cl)(Cl)Cl)C(=O)N1C(=O)C=C(OC)[C@@H]1CC(C)C | inactive | 
C=C1CCC2C(C)(C(=O)O)CCC(CC/C(C)=C/C(=O)NC(CCC(N)=O)C(=O)O)[C@@]2(C)C1 (stereo not given in full) | inactive | 
C=C1C(=O)O[C@H]2[C@H]1CCC(C)=C1CC[C@@](C)(O)[C@@H]12 | inactive | 
CC(CCC[C@]1(C)C(=O)C=C[C@@]23C[C@]4(C)O[C@@H](C[C@@H]4[C@H]2O)C31)C(=O)O (stereo not given in full) | inactive | 
COc1ccc([C@@H]2CC(=O)c3c(cc(O)c(C/C=C(\C)CCC=C(C)C)c3O)O2)cc1 |  | -7.89% [at 11.5 µM]
C/C(=C\[C@H](C)C(=O)C[C@H](O)CC1CC(=O)NC(=O)C1)[C@@H]1OC(=O)CCCC/C=C/[C@@H](O)C[C@@H]1C | inactive | 
COC(=O)c1cccc2oc(-c3cccc4oc(-c5c(C)cccc5O)nc34)nc12 | inactive | 
COc1c(O)cc(O)c2c(=O)cc(-c3ccccc3)oc12 | inactive | 
CO[C@@H](C[C@@H](C)[C@@H](O)/C=C/C=C/CNC(=O)C(C)(C)[C@H](O)\C(C)=C/C=C\C=C\Cc1cnco1)[C@]1(O)[C@@H](C)C(=O)N(C)[C@@]12COC2=O | inactive | 
Cc1cc(C)c(O)c(C(=O)CC2CC(=O)NC(=O)C2)c1 | inactive | 
C[C@@]12CCC[C@@](C)(C(=O)O)[C@H]1C[C@@H](O)[C@@]13C[C@@H](CC[C@@H]21)[C@](C)(O)C3 | inactive | 
COC(=O)C1=C[C@]23C[C@@H](C)CC[C@@H]2[C@@]2(C)CC[C@@H](C(C)C)[C@@](O)(O3)[C@@H]12 | inactive | 
C/C=C/c1cc2c(c(=O)o1)C(=O)[C@@H](O)[C@H](C)O2 | inactive | 
C[C@H](CCC(O)C(C)(O)CO)[C@@]1(O)CC[C@@]2(C)C3=C(CC[C@@]21C)[C@@]1(C)CCC(OC(=O)CCC(=O)O)C(C)(C)[C@@H]1CC3 (stereo not given in full) | inactive | 
C/C=C(/CO)C(=O)O[C@@H]1[C@H](O)[C@@H](C(=O)OC)O[C@@H]2C[C@H]3OC(n4cnc5c(N)ncnc54)[C@H](OC)[C@H]3O[C@@]12O (stereo not given in full) | inactive | 
[C-]#[N+][C@@]12C(=O)[C@@H]3[C@@H](O[C@@]4(C(=O)N(C)c5cccc1c54)C3(C)C)C(=O)[C@@]2(C)C=C | inactive | 
CCC(=O)CCCCC[C@@H]1NC(=O)[C@H]2CCCCN2C(=O)[C@H](C(C)C)NC(=O)[C@H](Cc2cn(OC)c3ccccc23)NC1=O | inactive | 

Structure (SMILES) | outcome | activity change, negative = inhibition
O=C(OC[C@H]1O[C@@H](OC(=O)c2cc(O)c(O)c(O)c2)[C@H](OC(=O)c2cc(O)c(O)c(O)c2)[C@@H](OC(=O)c2cc(O)c(O)c(O)c2)[C@@H]1OC(=O)c1cc(O)c(O)c(O)c1)c1cc(O)c(O)c(O)c1 | inactive | 
COc1cc(O)c(C(=O)[C@@H]2[C@H](CC=C(C)C)C(C)=CC[C@H]2c2ccccc2)c(O)c1 | inactive | 
O=C1CC(c2ccc(O)cc2)Oc2cc(O)ccc21 (stereo not given) | inactive | 
C[C@@H]1CC[C@]2(C(=O)O)CC[C@]3(C)C(=C2[C@H]1C)CC[C@@H]1[C@@]2(C)CC[C@H](O)C(C)(C)[C@@H]2CC[C@]13C | inactive | 
C[C@]12CC[C@]3(C1)[C@H](CC2=O)C[C@@H](OC(=O)c1ccccc1)[C@H]1[C@](C)(C(=O)O)CCC[C@@]13C | inactive | 
C=C[C@@]1(C)CC[C@@H]([C@H](C)C(C)=O)O1 | inactive | 
COc1cc(C2OCC3C(c4ccc(O)c(OC)c4)OCC23)ccc1O (stereo not given) |  | -8.43% [at 11.5 µM]
C/C(=C\[C@@H](C)CC/C=C/CC/C=C/C(=O)O)[C@H](O)[C@H](C)C(=O)CCCC1CC(=O)NC(=O)C1 | inactive | 
CC[C@@H](C)[C@H]1NC(=O)C(CC(C)C)NC(=O)[C@@H](CC(C)C)NC(=O)[C@H](Cc2c[nH]c3ccccc23)NC(=O)CNC(=O)[C@@H](CC(N)=O)NC1=O (stereo partly drawn) (cyclo(GW[dL][ξL][dI][dN])) | inactive | 
COC12OC1(C13OC1(OC)C(=O)c1cc4cc(C)oc(=O)c4c(O)c1C3O)C(O)c1c(cc3cc(C)oc(=O)c3c1O)C2=O (stereo not given) | inactive | 
C[C@@]12CCC[C@@](C)(C(=O)OP(=O)(O)OC[C@H]3O[C@@H](n4cnc5c(N)ncnc54)[C@H](O)[C@@H]3O)[C@H]1C[C@@H](O)[C@@]13C[C@@H](CC[C@@H]21)[C@](C)(O)C3 | inactive | 
Cc1occ2c1C(=O)c1c(cc(O)c(O)c1O)C2=O | inactive | 
CN1CC[C@]2(c3cccc4c3N[C@H]3N(C)CC[C@@]43[C@]34CCN(C)[C@H]3Nc3ccccc34)c3ccccc3N[C@H]12 | inactive | 
O=C1CC2OCC=C3CN4C5CC3C2[C@@H]2N1c1ccccc1[C@]52C[C@@H]4C1=C[C@H]2C3CC4N(CC[C@@]45c4ccccc4N(C1=O)[C@@H]25)C/C3=C/CO (stereo not given in full) | inactive | 
CC1=C(C)C(=O)OC(C(C)C2(O)CCC3C4C5OC5C5(O)CC=CC(=O)C5(C)C4CCC32C)C1 (stereo not given) | inactive | 
O=Cc1ccc2n1C[C@]1(OC2)O[C@H](CO)[C@@H](O)[C@@H]1O | inactive | 
COc1c(O)cc2c(c1O)C(=O)c1c(coc1C)C2=O | inactive | 
C/C(=C\[C@H](C)C(=O)C[C@H](O)CC1CC(=O)NC(=O)C1)[C@@H]1OC(=O)CCCC/C=C/C[C@@H](O)[C@@H]1C | inactive | 
C[n+]1cc2cc(C(N)=O)[nH]c3c(=N)c(Cl)c(N)c1c23 | inactive | 
C/C=C/C1C=CC2CC(C)CC(C)C2C1C(=O)CC(=O)NC(CO)C/C=C/CCCCC (stereo not given) | inactive | 
